This is an account of results in PubChem BioAssay.

A short description of assay [1]: A549 cell viability effects, profiling panel, calcein-AM fluorescence, 48 h, basal (AID 1162). Also: test concentration not given here. To be noted: higher = more signal.
Assay [2] is described as follows: adipocyte viability effects, profiling panel, cell-based, 3T3-L1 adipocytes, calcein-AM fluorescence, 48 h, basal (AID 1163). Also: test concentration not given here. The following applies: 3T3-L1 adipocytes viability, higher = more signal.
A short description of assay [3]: HepG2 cell viability effects, profiling panel, calcein-AM fluorescence, 48 h, basal (AID 1164). Also: test concentration not given here. The following applies: higher = more signal.
A short description of assay [4]: MM1S cell viability effects, profiling panel, calcein-AM fluorescence, 48 h, basal (AID 1165).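 Also: viability of MM1S multiple myeloma cells under basal unstimulated conditions; test concentration not given here.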 The following applies: higher = more signal.
Assay [5] in a line: basal RPMI8226 viability, no added stimulus, profiling panel, cell-based, calcein-AM fluorescence, 48 h, PK04 Diversity Set (AID 1166).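 Also: cells grown under basal conditions without added stimulus; test concentration not given here.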 To be noted: RPMI8226 myeloma viability, higher = more signal.
A short description of assay [6]: basal HepG2 mitochondrial membrane potential changes, profiling panel, cell-based, JC-1 fluorescence, 24 h, 100 nL compound (AID 1167). Also: test concentration not given here. The following applies: higher = more signal.
A short description of assay [7]: basal 3T3-L1 adipocyte mitochondrial potential changes, profiling panel, cell-based, JC-1 fluorescence, 3T3-L1 adipocytes, 24 h, 100 nL compound (AID 1168). Also: test concentration not given here. The following applies: JC-1 mitochondrial fluorescence, higher = more signal, called active from +8 up or from −8 down.
A short description of assay [8]: basal RPMI8226 mitochondrial membrane potential changes, profiling panel, cell-based, JC-1 fluorescence, 24 h, 100 nL compound (AID 1169). Also: test concentration not given here. To be noted: RPMI8226 myeloma, JC-1 mitochondrial potential fluorescence, higher = more signal.
Assay [9] can be described thus: basal MM1S mitochondrial membrane potential changes, profiling panel, cell-based, JC-1 fluorescence, 24 h, 100 nL compound (AID 1170). Also: test concentration not given here. The following applies: higher = more signal.
The nature of assay [10]: A549 lung cancer cell viability effects, profiling panel, resazurin fluorescence, 24 h, PK04 Diversity Set (AID 1171). Also: test concentration not given here. The following applies: higher = more signal, called active from +8 up or from −8 down.
Assay [11] is described as follows: HepG2 liver cancer cell viability effects, profiling panel, resazurin fluorescence, 24 h, PK04 Diversity Set (AID 1172). Also: test concentration not given here. The following applies: higher = more signal.
Assay [12] is described as follows: basal S. cerevisiae growth modulation, no modifier, primary screen, OD600, strain BY4716, 24 h, basal condition (AID 1173). To be noted: OD600, 24 h, higher = more signal, called active from +8 up or from −8 down.
Assay [13] in a line: MM1S myeloma cell viability, profiling panel, resazurin fluorescence, basal, 24 h, PK04 Diversity Set (AID 1174). Also: test concentration not given here. To be noted: higher = more signal, called active from +8 up or from −8 down. A general note: Resazurin is reduced to fluorescent resorufin, in cell work by metabolically active cells.
Assay [14] concerns the target Dihydroorotate dehydrogenase (quinone), mitochondrial (Plasmodium falciparum (isolate 3D7)) (UniProt Q08210). Description: PfDHODH enzyme inhibitors, primary screen, biochemical, C-terminal His tag, absorbance 600 nm (AID 1175).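 Also: recombinant parasite enzyme with a five histidine tag at its C terminus; test concentration not given here.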 To be noted: DCIP absorbance 600 nm, higher = more signal, called active from +8 up or from −8 down.
Assay [15] in a line: P. aeruginosa biofilm formation inhibitors, primary screen, strain PAO1, LB-PBS medium, absorbance 600 nm (AID 1176). Also: test concentration not given here. The following applies: P. aeruginosa PAO1 growth/biofilm, A600, 12 h; higher = more signal.
Assay [16] in a line: S. cerevisiae RM11-1a growth modifiers, primary screen, strain RM11-1a, OD600, basal, 24 h (AID 1177).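 Also: cultures grown under basal conditions with no added stressor; test concentration not given here.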 The following applies: OD600, 24 h, higher = more signal, called active from +8 up or from −8 down.
A short description of assay [17]: E. coli acrAB mutant growth effects, primary screen, E. coli filamentation inducers, strain DRC39, OD650, 24 h (AID 1178).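 Also: growth measured as culture turbidity by optical density at 650 nm; test concentration not given here.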 To be noted: higher = more signal, called active from +8 up or from −8 down.
A short description of assay [18]: E. coli acrAB mutant growth effects, primary screen, E. coli filamentation inducers, strain DRC39, OD650, 48 h (AID 1179).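 Also: screen aims at cell division blockers that make cells filament.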 To be noted: E. coli DRC39 delta-acrAB growth, higher = more signal, called active from +8 up or from −8 down.
Assay [19] is described as follows: RPMI8226 myeloma cell viability, profiling panel, resazurin fluorescence, basal, 24 h, PK04 Diversity Set (AID 1180).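 Also: RPMI8826 multiple myeloma cell line at 5000 cells per well; test concentration not given here.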 The following applies: higher = more signal.
For assay [20], the target named is E3 ubiquitin-protein ligase XIAP (Homo sapiens) (UniProt P98170). Description: XIAP binders, primary screen, biophysical, small-molecule microarray, fluorescence 635 nm (AID 1181).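 Also: score merges 667 nm emission and signal to noise over triplicate slides.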 The following applies: small-molecule microarray binding, higher = more signal.
E3 ubiquitin-protein ligase XIAP (Homo sapiens), sequence (P98170 whole entry, looked up): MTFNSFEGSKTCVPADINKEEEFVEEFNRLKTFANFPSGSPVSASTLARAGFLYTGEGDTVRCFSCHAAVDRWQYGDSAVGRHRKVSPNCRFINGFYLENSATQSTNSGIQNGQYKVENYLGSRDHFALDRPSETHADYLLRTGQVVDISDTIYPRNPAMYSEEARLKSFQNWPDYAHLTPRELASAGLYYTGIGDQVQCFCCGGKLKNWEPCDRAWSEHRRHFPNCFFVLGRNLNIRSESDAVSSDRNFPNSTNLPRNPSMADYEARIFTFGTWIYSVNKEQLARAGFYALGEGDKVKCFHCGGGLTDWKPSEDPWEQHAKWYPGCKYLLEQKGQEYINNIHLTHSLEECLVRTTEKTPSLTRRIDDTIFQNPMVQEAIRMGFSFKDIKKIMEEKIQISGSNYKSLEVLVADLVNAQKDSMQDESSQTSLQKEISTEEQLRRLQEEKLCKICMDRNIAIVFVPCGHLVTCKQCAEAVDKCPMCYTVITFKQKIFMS

Active and inactive are the calls of the source. Unless noted, no rule for the calls is given here.

Dihydroorotate dehydrogenase (quinone), mitochondrial (Plasmodium falciparum (isolate 3D7)), sequence (Q08210 whole entry, looked up): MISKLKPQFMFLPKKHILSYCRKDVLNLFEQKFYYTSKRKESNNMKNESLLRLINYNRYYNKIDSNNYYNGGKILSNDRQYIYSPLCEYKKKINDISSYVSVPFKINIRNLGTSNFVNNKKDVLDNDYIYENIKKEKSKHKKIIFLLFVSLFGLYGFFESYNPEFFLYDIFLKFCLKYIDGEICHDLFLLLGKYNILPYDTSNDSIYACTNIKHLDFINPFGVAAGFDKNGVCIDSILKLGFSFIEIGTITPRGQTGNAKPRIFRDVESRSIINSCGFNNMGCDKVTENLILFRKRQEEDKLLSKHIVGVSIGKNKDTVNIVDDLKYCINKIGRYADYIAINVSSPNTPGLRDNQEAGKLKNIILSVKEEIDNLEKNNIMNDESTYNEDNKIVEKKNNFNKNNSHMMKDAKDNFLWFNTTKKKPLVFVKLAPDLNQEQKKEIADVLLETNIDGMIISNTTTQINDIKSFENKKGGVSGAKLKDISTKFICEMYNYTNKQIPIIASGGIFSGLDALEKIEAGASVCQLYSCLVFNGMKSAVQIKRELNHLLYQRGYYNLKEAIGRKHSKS

Regarding `C=CC[C@@]1(C(=O)N2CCCCC2)N=C(c2ccc(OCCCO)cc2)O[C@@H]1c1ccccc1`, the z-score in assay [1] is -0.721; in assay [2] it was 0.533; in assay [3], 0.292; in assay [4], -1.3; in [5], -1.13; in assay [6] it was -0.381. The z-score in assay [7] was -0.282 (inactive); in assay [8], -1.09; in assay [9], 0.0448; in assay [10] it was 2.5 (inactive); in assay [11], 1.63; in assay [12], -3.63 (inactive). Moreover, the z-score in [13] is 1.6 (inactive); in assay [15], -0.441 (inactive); in assay [16], 0.404 (inactive); in assay [17] it was -0.212 (inactive); in assay [18], -0.155 (inactive); in assay [19], 1.02. The results for the composite z-score in [14] and in [20] were -0.765 (inactive) and 0.454, respectively.

Take `COc1cc2c(cc1OC)CN(C(=O)[C@@H]1[C@H]3C(=O)O[C@H](c4ccccc4)[C@H](c4ccccc4)N3[C@H](c3ccccc3OCCO)[C@@]13C(=O)Nc1ccc(C#CC4(O)CCCCCC4)cc13)CC2`: the z-score in assay [1] is 0.74; in assay [2], -0.277; in assay [3] it was 0.711; in assay [4], -0.292; in assay [5], -1.88; in [6] it was -0.612. The z-score in assay [7] was 1.3 (inactive); in assay [8], -0.792; in [9] it was -1.31; in assay [10], -0.373 (inactive); in assay [11] it was 0.529; in assay [12], 0.882 (inactive). Besides, the z-score in [13] is -2.17 (inactive); in [15], 2.03 (inactive); in assay [16] it was 3.23 (inactive); in assay [17], -0.236 (inactive); in assay [18], 1.01 (inactive); in assay [19], 0.284. Besides, the composite z-score in assay [14] was 0.44 (inactive); in [20], -0.11.

With `[N-]=[N+]=NCc1ccccc1C[C@]1(C(=O)NCC(O)CO)N=C(c2ccc(OCCCO)cc2)O[C@H]1c1ccccc1CN=[N+]=[N-]` (stereo not given in full), the z-score in assay [1] is -0.905; in assay [2] it was 1.01; in [3], -0.426; in assay [4], -2.3; in assay [5], -2.6; in [6], 0.136. Further, the z-score is -0.323 (inactive) in [7]; -1.02 in assay [8]; -0.555 in [9]; -0.402 (inactive) in assay [10]; -0.459 in assay [11]; -0.804 (inactive) in [12]. The z-score in assay [13] is -0.449 (inactive); in assay [15], 1.09 (inactive); in assay [16], 0.18 (inactive); in assay [17], 0.78 (inactive); in assay [18], -0.012 (inactive); in [19] it was -0.881. The composite z-score in [14] is -0.212 (inactive); in [20], -0.149.

With `CC(C)NC(=O)[C@@]1(C)c2ccccc2C(=O)N(C(C)C)[C@H]1c1ccc(CO)cc1`, the z-score in assay [1] is -0.619; in [2], 0.545; in [3], -0.335; in assay [4], 0.608; in assay [5], 0.0593; in assay [6], 0.313. The z-score in assay [7] is -0.527 (inactive); in assay [8], 0.713; in assay [9], 1.32; in assay [10] it was -0.271 (inactive); in [11], -1.1; in assay [12], -0.106 (inactive). The z-score in [13] was -0.822 (inactive); in assay [15], 0.972 (inactive); in assay [16], -0.553 (inactive); in [17], 0.0378 (inactive); in assay [18], -0.611 (inactive); in assay [19], -0.43. Moreover, the results for the composite z-score in assay [14] and in assay [20] were 0.127 (inactive) and 0.0982, respectively.

With `O=C(CCCCCCC(=O)Nc1ccccc1)N/N=C/c1ccccc1`, the z-score in assay [1] is 1.08; in assay [2] it was 0.194; in assay [3], -0.371; in [4], -0.669; in assay [5], -0.419; in assay [6], -0.807. The z-score in assay [7] was -0.498 (inactive); in assay [8], -0.045; in [9] it was -0.593; in assay [10] it was 0.589 (inactive); in assay [11], 0.327; in assay [12] it was 0.141 (inactive). Besides, the z-score in assay [13] was 0.532 (inactive); in assay [15] it was 0.437 (inactive); in assay [16], 0.678 (inactive); in assay [17] it was 0.83 (inactive); in assay [18], 0.159 (inactive); in [19], 0.718. In addition, the composite z-score in assay [14] was -0.543 (inactive); in [20], 0.248.

Regarding `CO[C@H]1O[C@H](CO)[C@@H](OC(=O)c2ccc(Br)cc2)[C@@H]2OC(=O)[C@@H](Cc3ccc4ccccc4c3)C/C=C/C[C@H](Cc3ccc4ccccc4c3)C(=O)O[C@@H]12`, the z-score was 1.12 in assay [1]; 1.26 in assay [2]; 0.564 in assay [3]; -0.0385 in assay [4]; -0.21 in assay [5]; -0.122 in assay [6]. The z-score in assay [7] is 0.497 (inactive); in assay [8], -0.299; in [9], -0.179; in [10], -1.41 (inactive); in assay [11], -0.213; in assay [12], -1.23 (inactive). The z-score in [13] is -0.612 (inactive); in assay [15] it was -0.649 (inactive); in [16], -1.34 (inactive); in assay [17], 0.738 (inactive); in assay [18], 1.03 (inactive); in assay [19], 0.402. Further, the figures for the composite z-score in [14] and in [20] were -1.92 (inactive) and 0.0848, respectively.

Turning to `COCCCNC(=O)[C@]1(Cc2ccccc2N=[N+]=[N-])N=C(c2ccc(OCCCO)cc2)O[C@@H]1c1ccccc1N=[N+]=[N-]`, the z-score was -0.795 in assay [1]; 0.0826 in [2]; -3.44 in assay [3]; -3.52 in [4]; -3.99 in assay [5]; -0.892 in assay [6]. The z-score in [7] is 1.03 (inactive); in assay [8], -1.17; in assay [9], -2.71; in assay [10] it was -2.56 (inactive); in [11], -2.52; in [12], 0.298 (inactive). Moreover, the z-score in [13] was -3 (inactive); in assay [15], 1.07 (inactive); in assay [16], 0.315 (inactive); in assay [17], 0.342 (inactive); in assay [18], -0.435 (inactive); in assay [19], -2.76. The figures for the composite z-score in assay [14] and in assay [20] were -0.282 (inactive) and -0.0332, respectively.
